The record followed here is PubChem BioAssay.

This test relates to Neuregulin-1 EGF-like domain. Kind of test: small molecules binding NRG1 EGF domain – biochemical, small-molecule microarray, 635 nm fluorescence, primary screen (AID 1081).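 Note: binding of the protein to compounds printed on small-molecule microarray slides.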 To be noted: higher = more signal.
On to `CCCNC(=O)[C@@]1(Sc2ccc(C)cc2)CC(=O)N(Cc2ccccc2Cl)[C@@H]1c1ccc(CO)cc1`, for which the composite z-score amounted to 1.3. Next, `C[C@H]1COC(=O)[C@H](Cc2ccccc2)NC(=O)[C@@H](C)COC(=O)[C@H](Cc2ccccc2)NC1=O`: 1.11; `CC(C)N1CC=CC23O[C@@H]4/C=C\CCCOC(=O)C4[C@H]2C(=O)N(CCO)[C@@H]3C1=O` (some centres not stated): 1.12. Next, `COC(=O)[C@@]1(Cc2ccc(OC)cc2)[C@H]2c3cc(C(=O)N(C)C)n(CCc4ccc(OC)c(Br)c4)c3C[C@H]2CN1C(=O)c1ccccc1`: 1.34; `COCCOC(=O)N1C(=O)[C@@]2(c3cc(C#CCCO)ccc31)[C@H](c1ccc(O)cc1)N1[C@H](c3ccccc3)[C@H](c3ccccc3)OC(=O)[C@H]1[C@@H]2C(=O)Nc1nc2ccccc2s1`: 1.15; `C=CC[C@]1(C(=O)N2CCCCC2)N=C(c2ccc(OCCCO)cc2)O[C@H]1c1ccccc1N=[N+]=[N-]`: 1.24.

The compound `CCCC=C(CCC)[C@@H](NS(=O)(=O)c1cccc(C(F)(F)F)c1)c1ccc(C(=O)OC)cc1` registered a composite z-score of 0.53. Consider `COc1ccc([Si](C)(C)[C@@H]2[C@@H](CC(=O)N(CCO)Cc3ccccc3)O[C@]3(C(=O)N(Cc4cccc(N5CCC5=O)c4)c4ccccc43)[C@H]2C)cc1`, for which the composite z-score is 1.13. Next, `COc1cc([C@@H]2N[C@H](C(=O)O)Cc3c2[nH]c2ccccc32)cc(OC)c1OC`: -0.205; `COCC(=C=CC[C@H](O)c1ccc(OCCO)cc1)C[C@H](O)c1ccccn1`: 1.27; `COCCOC(=O)N1C(=O)[C@@]2(c3cc(C#CC4(O)CCCCCC4)ccc31)[C@H](C(=O)N1CCCCCCC1)[C@H]1C(=O)O[C@H](c3ccccc3)[C@H](c3ccccc3)N1[C@@H]2c1ccc(O)cc1`: 1.2.

As to `C=CCC(OC(C)=O)[C@@H]1[C@@H](N(Cc2cc3ccccc3o2)C(=O)c2ccc(C)cc2)c2cc(OCCCO)ccc2N1C(=O)c1ccc2ccccc2n1` (some centres not stated), the composite z-score is -0.323. Next, `C=C(COC)C(=O)CC[C@H](OC(=O)c1ccccc1-c1ccccc1C(=O)O)c1cccc(OCCO)c1`: 1.37; `CC(C)[Si](OCC[C@H]1O[C@]2(C(=O)N(Cc3ccccc3)c3ccccc32)[C@@H](C)[C@@H]1[Si](C)(C)O)(C(C)C)C(C)C`: -0.0474. Next, `CO[C@H]1COC(=O)CC=C[C@H](C)[C@@H](OC)COC(=O)CC=C[C@@H]1C`: 0.692; `COCCOC(=O)N1C(=O)[C@@]2(c3cc(C#CC4=CCCCC4)ccc31)[C@H](C(=O)NC[C@H](O)c1ccccc1)[C@H]1C(=O)O[C@H](c3ccccc3)[C@H](c3ccccc3)N1[C@@H]2c1ccccc1OCCO`: 1.09; `COc1cc2c(cc1OC)CN(C(=O)[C@H]1[C@@H]3C(=O)O[C@@H](c4ccccc4)[C@@H](c4ccccc4)N3[C@@H](c3ccc(O)cc3)[C@]13C(=O)Nc1ccc(C#CC4(O)CCCCCC4)cc13)CC2`: 1.33. Next, `CN(C)C(=O)[C@@]1(Cc2ccccc2N=[N+]=[N-])N=C(c2ccc(OCCCO)cc2)O[C@H]1c1ccccc1CN=[N+]=[N-]`: 1.23; `CO[C@H]1COC(=O)[C@@H](C)COC(=O)[C@H](Cc2ccccc2)NC(=O)CC=C[C@H]1C`: -0.703; `CC(=O)NCCCC[C@@H]1NC(=O)[C@H]2C[C@@H](C(=O)NCCCCCCN(C)C)[C@@H](c3cccc(OCCO)c3)N2C1=O`: 1.35. On to `C=CCC(OC(C)=O)[C@@H]1[C@@H](N(Cc2ccc(-c3ccccc3)cc2)C(=O)c2ccc(-c3ccccc3)cc2)c2cc(OCCCO)ccc2N1C(=O)Cc1ccc(OC)cc1` (some centres not stated), for which the composite z-score was -0.261. Next, `COCCCNC(=O)[C@@H]1c2ccccc2C(=O)N(CC23CC4CC(CC(C4)C2)C3)[C@H]1c1ccc(CO)cc1`: 1.1; `C=CCN1C(=O)[C@]2(O[C@H](CCn3cc(CCO)nn3)[C@@H]([Si](C)(C)c3ccc(OC)cc3)[C@@H]2C)c2cc(NC(=O)c3ccc(OC)cc3)ccc21`: 0.974; `C=C(CCCC)/C(=C/C[C@@H](OC(=O)c1ccncc1)c1ccc(CO)o1)c1cnc2ccccc2c1`: 0.743. Next, `COC(=O)Cn1c(C(=O)N2CCCC2)cc2c1C[C@H]1CN(C(=O)c3ccccc3)[C@@](Cc3ccc(OC)cc3)(C(=O)OC)[C@@H]21`: 1.27. Next, `C=C(CCCC)C(=O)CC[C@@H](OC(C)=O)c1ccccc1OCCO`: -0.37; `CCOC(=O)C[C@H]1[C@H](OC(=O)c2cc3ccccc3oc2=O)[C@@H](NC(=O)C2CCCCC2)c2cc(OCCCO)ccc2N1C(=O)c1ccc2ccccc2n1`: 0.675.
